Reference: PubChem BioAssay (EPA / NIEHS)
Activity calls are given as the source filed them. Rule for the calls: active = hit-call score of the fitted dose curve at least 0.9, where 1 is the maximum; inactive = score below 0.9.

Tests used:
[1] = ATG_CRE_CIS: Attagene CIS-FACTORIAL HepG2 Assay for human cAMP Responsive Element (CRE) binding protein 3 (AID 2282926); conditions: HepG2 CRE cis-reporter, Attagene multiplexed mRNA; actives raise or lower the signal
Summary of the method: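 Endogenous CRE-binding activity in HepG2 is reported through a cis-regulated transfected reporter. Following a day of exposure, mRNA levels are determined by reverse transcription PCR and fluorescent fragment analysis; fits run in both directions versus DMSO.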

[2] = ATG_CMV_CIS: Attagene CIS-FACTORIAL HepG2 Assay for human CMV (Internal Marker) (AID 2282928); conditions: HepG2 CMV promoter reporter, transcription factor profiling; actives raise or lower the signal;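 note: endpoint acts as a background internal control marker rather than a target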
Summary of the method: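 Cell system: HepG2, transiently transfected multiple reporter units under cis promoters. Exposure: 24 h. Detection: RT-PCR, FAM labeling, HpaI digestion, capillary electrophoresis. Analysis: bidirectional, DMSO baseline.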

[3] = ATG_DR4_LXR_CIS: Attagene CIS-FACTORIAL HepG2 Assay for human Liver X Receptor (LXR), DR4 submotif (AID 2282929); conditions: HepG2 Attagene DR4 cis-reporter, mRNA transcription; actives raise or lower the signal
Summary of the method: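 HepG2 cells were transiently transfected with multiple cis-regulated reporter units and dosed for 24 hours. The DR4 reporter mRNA was quantified by RT-PCR, 6-FAM labelling and capillary electrophoresis. Bidirectional fits used DMSO as baseline.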

[4] = ATG_AP_1_CIS: Attagene CIS-FACTORIAL HepG2 Assay for human Activator Protein 1 (AP-1) (AID 2282931); conditions: HepG2 Attagene cis-factorial AP-1 reporter mRNA; actives raise or lower the signal
Summary of the method: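 HepG2 cells transiently transfected with cis-element-driven reporter transcription units, dosed for 24 hours. Reporter mRNA measured by RT-PCR, 6-FAM labelling, HpaI digestion and capillary electrophoresis. Bidirectional fitting against DMSO baseline.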

[5] = ATG_AP_2_CIS: Attagene CIS-FACTORIAL HepG2 Assay for human Activator Protein 2 (AP-2) (AID 2282932); conditions: HepG2 AP-2 cis-reporter, Attagene transcription factor profiling; actives raise or lower the signal
Summary of the method: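 Bidirectional curve fitting against DMSO was applied to reporter mRNA signals from HepG2 cells 24 h after dosing. Cis-promoter reporter units, transiently transfected, were read by RT-PCR plus capillary electrophoresis.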

[6] = ATG_BRE_CIS: Attagene CIS-FACTORIAL HepG2 Assay for human Bone Morphogenetic Protein (BMP) Response Element (BRE) (AID 2282933); conditions: HepG2 BMP response element reporter, Attagene transcription factor profiling; actives raise or lower the signal
Summary of the method: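 Transient MRTU transfection of human HepG2 liver cells; 24 h compound treatment; total RNA isolated, reverse-transcribed, PCR-amplified, 6-FAM labelled, HpaI-cut, capillary electrophoresis. DMSO = negative control/baseline, bidirectional fit.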

[7] = biological target: Retinoic acid receptor alpha (Homo sapiens) (UniProt P10276); assay: ATG_DR5_RAR_CIS: Attagene CIS-FACTORIAL HepG2 Assay for human Retinoic Acid Receptor Alpha (RARE), DR5 submotif (AID 2282934); conditions: HepG2 Attagene cis-factorial RARE DR5 reporter, mRNA; actives raise or lower the signal;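 for AC50: reporter responds to endogenous RAR alpha beta and gamma in HepG2 not RARA alone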
Retinoic acid receptor alpha (Homo sapiens), sequence (P10276 whole entry, looked up): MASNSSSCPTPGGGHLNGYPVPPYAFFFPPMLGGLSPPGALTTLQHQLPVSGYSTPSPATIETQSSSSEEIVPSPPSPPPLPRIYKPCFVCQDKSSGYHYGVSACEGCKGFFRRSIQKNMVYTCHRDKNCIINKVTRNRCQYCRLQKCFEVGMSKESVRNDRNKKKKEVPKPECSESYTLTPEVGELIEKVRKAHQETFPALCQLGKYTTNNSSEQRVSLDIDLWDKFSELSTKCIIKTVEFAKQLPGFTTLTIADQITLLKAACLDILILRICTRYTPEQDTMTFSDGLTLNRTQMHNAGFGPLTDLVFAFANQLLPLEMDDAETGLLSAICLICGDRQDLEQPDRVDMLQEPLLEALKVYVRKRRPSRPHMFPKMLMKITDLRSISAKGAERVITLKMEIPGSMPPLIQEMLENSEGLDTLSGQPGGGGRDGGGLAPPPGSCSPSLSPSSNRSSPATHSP
Summary of the method: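 Transfected HepG2 reporter cells are exposed to chemicals for 24 h. Then RNA is extracted and the DR5 element reporter transcript is measured by RT-PCR and capillary electrophoresis, with bidirectional curve fitting relative to DMSO.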

[8] = biological target: Transcription factor E2F1 (Homo sapiens) (UniProt Q01094); assay: ATG_E2F_CIS: Attagene CIS-FACTORIAL HepG2 Assay for human E2F Transcription Factor 1 (AID 2282935); conditions: HepG2 Attagene cis-reporter, E2F reporter RNA transcripts; actives raise or lower the signal
Transcription factor E2F1 (Homo sapiens), sequence (Q01094 whole entry, looked up): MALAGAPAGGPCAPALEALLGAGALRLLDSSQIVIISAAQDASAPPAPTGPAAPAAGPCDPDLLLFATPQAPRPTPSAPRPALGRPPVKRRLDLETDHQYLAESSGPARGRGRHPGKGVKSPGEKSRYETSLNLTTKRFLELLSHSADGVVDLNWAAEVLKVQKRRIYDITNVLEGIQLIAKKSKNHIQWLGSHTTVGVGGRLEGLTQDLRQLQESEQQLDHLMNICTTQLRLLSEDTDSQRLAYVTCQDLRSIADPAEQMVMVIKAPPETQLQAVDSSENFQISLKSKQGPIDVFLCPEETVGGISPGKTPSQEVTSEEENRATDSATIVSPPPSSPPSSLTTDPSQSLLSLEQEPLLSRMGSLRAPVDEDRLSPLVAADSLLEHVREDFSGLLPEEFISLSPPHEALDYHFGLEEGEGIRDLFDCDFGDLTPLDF
Summary of the method: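 Multiplexed cis-reporter assay: HepG2, transient transfection, 24 h dosing, mRNA quantitation by labeled RT-PCR and CE.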

[9] = ATG_E_Box_CIS: Attagene CIS-FACTORIAL HepG2 Assay for human Enhancer Box (E-box) (AID 2282936); conditions: HepG2 E-box cis-reporter transcription, actives raise or lower the signal
Summary of the method: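 Multiplexed CIS reporter system in transiently transfected HepG2 cells measures native transcription factor activity. Reporter RNA after 24 h exposure is profiled by RT-PCR-capillary electrophoresis.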

[10] = ATG_M_61_CIS: Attagene CIS-FACTORIAL HepG2 Assay for M61 Transcription Factor (Internal Marker) (AID 2282937); conditions: HepG2 Attagene CIS-FACTORIAL M61 internal marker reporter; actives raise or lower the signal
Summary of the method: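 HepG2 cells transiently transfected with multiplexed cis-promoter reporter units reporting endogenous transcription factor activity, measured 24 h after dosing. Reporter mRNA quantified by RT-PCR and capillary electrophoresis; bidirectional fit against DMSO baseline.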

[11] = ATG_EGR_CIS: Attagene CIS-FACTORIAL HepG2 Assay for human Early Growth Response 1 (EGR1) (AID 2282938); conditions: HepG2 Attagene CIS-FACTORIAL EGR reporter mRNA; actives raise or lower the signal
Summary of the method: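 HepG2 cells transiently transfected with cis-element-driven multiplexed reporter units, dosed for 24 h. EGR1-element reporter mRNA quantified by RT-PCR, 6-FAM labelling, HpaI digestion and capillary electrophoresis; bidirectional fit versus DMSO.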

[12] = ATG_M_19_CIS: Attagene CIS-FACTORIAL HepG2 Assay for M19 Transcription Factor (Internal Marker) (AID 2282939); conditions: HepG2 Attagene CIS-FACTORIAL M19 internal marker reporter; actives raise or lower the signal
Summary of the method: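 Transfect HepG2 with MRTU reporter library → dose chemical, 24 h → isolate total RNA, reverse-transcribe with oligo(dT) → PCR, 6-FAM label, HpaI cut (2 h, 37 C) → capillary electrophoresis. Bidirectional fit vs DMSO.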

[13] = ATG_Ets_CIS: Attagene CIS-FACTORIAL HepG2 Assay for human Erythroblast Transformation Specific (ETS) (AID 2282941); conditions: HepG2 ETS cis-reporter transcription, actives raise or lower the signal
Summary of the method: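 After transient cis-reporter transfection, HepG2 cells receive test chemical for 24 h. Reporter mRNA levels, measured by RT-PCR and capillary electrophoresis fluorescence, are analysed bidirectionally relative to the DMSO baseline.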

[14] = biological target: Hepatocyte nuclear factor 3-beta (Homo sapiens) (UniProt Q9Y261); assay: ATG_FoxA2_CIS: Attagene CIS-FACTORIAL HepG2 Assay for human Forkhead box A2 (FOXA2) (AID 2282942); conditions: HepG2 cis-reporter transcription factor activity, 24 h; actives raise or lower the signal
Hepatocyte nuclear factor 3-beta (Homo sapiens), sequence (Q9Y261 whole entry, looked up): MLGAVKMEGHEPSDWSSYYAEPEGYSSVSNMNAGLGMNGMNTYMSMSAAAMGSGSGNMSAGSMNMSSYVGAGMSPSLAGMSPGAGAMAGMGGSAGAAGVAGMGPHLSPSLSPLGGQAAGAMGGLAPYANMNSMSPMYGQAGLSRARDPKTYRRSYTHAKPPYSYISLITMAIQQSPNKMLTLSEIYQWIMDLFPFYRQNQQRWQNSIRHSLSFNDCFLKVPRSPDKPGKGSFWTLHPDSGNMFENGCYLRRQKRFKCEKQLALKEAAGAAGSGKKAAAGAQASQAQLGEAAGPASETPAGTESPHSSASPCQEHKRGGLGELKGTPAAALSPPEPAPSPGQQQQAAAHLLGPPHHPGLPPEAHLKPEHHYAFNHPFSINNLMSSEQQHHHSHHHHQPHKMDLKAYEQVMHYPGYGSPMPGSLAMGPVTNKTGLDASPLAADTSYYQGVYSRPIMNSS
Summary of the method: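 HepG2 transiently transfected with a multiplexed cis-promoter reporter library read endogenous FOXA2 activity. After 24 h compound exposure, reporter mRNA was quantified by RT-PCR, HpaI digestion and capillary electrophoresis. Bidirectional fit against DMSO.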

[15] = ATG_FoxO_CIS: Attagene CIS-FACTORIAL HepG2 Assay for human Forkhead box O (FoxO) (AID 2282943); conditions: HepG2 Attagene cis-reporter, FoxO element, mRNA; actives raise or lower the signal
Summary of the method: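 24 h chemical exposure, HepG2 with transient cis-MRTU transfection. RNA extraction, oligo(dT) RT, reporter-specific PCR, primer-extension labelling, HpaI digestion, CE fragment analysis; bidirectional fit, DMSO baseline.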

[16] = ATG_GATA_CIS: Attagene CIS-FACTORIAL HepG2 Assay for human GATA Binding Protein (AID 2282944); conditions: HepG2 GATA cis-element reporter, Attagene multiplex mRNA; actives raise or lower the signal
Summary of the method: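 Transient MRTU transfection, HepG2, 24 h compound exposure. Total RNA → oligo(dT) RT → PCR → 6-FAM primer extension → HpaI cut → CE. Bidirectional fit vs DMSO.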

[17] = ATG_GLI_CIS: Attagene CIS-FACTORIAL HepG2 Assay for human Zinc Finger Protein GLI1 (AID 2282945); conditions: HepG2, Attagene cis-factorial reporter mRNA, GLI element; actives raise or lower the signal
Summary of the method: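 HepG2 cells transiently transfected with cis-promoter multiplexed reporter units report endogenous transcription factor activity. After 24 h chemical exposure, reporter mRNA was quantified by RT-PCR, 6-FAM labelling, HpaI digestion and capillary electrophoresis, with bidirectional fitting against DMSO.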

[18] = biological target: Aryl hydrocarbon receptor (Homo sapiens) (UniProt P35869); assay: ATG_Ahr_CIS: Attagene CIS-FACTORIAL HepG2 Assay for human Aryl Hydrocarbon Receptor (Ahr) (AID 2282930); conditions: HepG2 AhR cis-factorial reporter transcription; actives raise or lower the signal
Aryl hydrocarbon receptor (Homo sapiens), sequence (P35869 whole entry, looked up): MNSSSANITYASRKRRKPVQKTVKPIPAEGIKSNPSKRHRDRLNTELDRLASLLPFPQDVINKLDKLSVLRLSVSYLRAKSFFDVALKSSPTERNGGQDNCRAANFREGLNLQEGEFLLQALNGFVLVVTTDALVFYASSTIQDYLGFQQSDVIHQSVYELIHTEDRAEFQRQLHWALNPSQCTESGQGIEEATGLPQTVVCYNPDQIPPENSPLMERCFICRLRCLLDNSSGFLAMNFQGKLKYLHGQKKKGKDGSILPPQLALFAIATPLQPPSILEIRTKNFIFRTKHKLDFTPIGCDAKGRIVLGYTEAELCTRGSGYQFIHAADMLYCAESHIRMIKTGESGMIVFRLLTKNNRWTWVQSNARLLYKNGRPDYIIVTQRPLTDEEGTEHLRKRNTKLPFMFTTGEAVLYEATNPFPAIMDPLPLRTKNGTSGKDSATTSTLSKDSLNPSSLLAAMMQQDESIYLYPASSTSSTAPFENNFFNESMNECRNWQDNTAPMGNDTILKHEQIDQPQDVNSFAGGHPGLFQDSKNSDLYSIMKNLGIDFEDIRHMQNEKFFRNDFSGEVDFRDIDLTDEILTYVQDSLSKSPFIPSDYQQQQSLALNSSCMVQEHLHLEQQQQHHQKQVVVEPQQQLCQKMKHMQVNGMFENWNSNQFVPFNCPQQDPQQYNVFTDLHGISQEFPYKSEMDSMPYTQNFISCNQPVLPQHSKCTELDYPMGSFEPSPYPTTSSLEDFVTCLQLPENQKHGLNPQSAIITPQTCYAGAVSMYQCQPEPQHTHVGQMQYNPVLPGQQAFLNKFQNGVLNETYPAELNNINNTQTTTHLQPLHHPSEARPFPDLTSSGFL
Summary of the method: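 Following 24 h of chemical dosing, transfected HepG2 liver cells with cis-driven reporter units were lysed for RNA; reporter mRNA was quantified via RT-PCR and capillary electrophoresis, and responses fitted bidirectionally from DMSO.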

[19] = biological target: CCAAT/enhancer-binding protein beta (Homo sapiens) (UniProt P17676); assay: ATG_C_EBP_CIS: Attagene CIS-FACTORIAL HepG2 Assay for human CCAAT/Enhancer Binding Protein (C/EBP) beta (AID 2282927); conditions: HepG2 Attagene cis-factorial transcription factor reporter; actives raise or lower the signal
CCAAT/enhancer-binding protein beta (Homo sapiens), sequence (P17676 whole entry, looked up, the tested form may be a part): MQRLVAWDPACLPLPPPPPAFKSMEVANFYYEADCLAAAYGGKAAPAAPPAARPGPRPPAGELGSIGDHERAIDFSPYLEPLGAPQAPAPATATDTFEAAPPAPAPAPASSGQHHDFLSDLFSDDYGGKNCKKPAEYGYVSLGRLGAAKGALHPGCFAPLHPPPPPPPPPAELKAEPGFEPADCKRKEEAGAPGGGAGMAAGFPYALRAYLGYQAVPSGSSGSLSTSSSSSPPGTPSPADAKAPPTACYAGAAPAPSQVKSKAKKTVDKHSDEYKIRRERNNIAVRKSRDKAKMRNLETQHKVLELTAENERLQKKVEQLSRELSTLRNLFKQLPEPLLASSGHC
Summary of the method: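 Chemical-treated HepG2 cells (24 h) bearing cis-regulated reporter constructs were processed for total RNA, then reverse transcription, PCR amplification, fluorescent primer extension and fragment analysis; gain- and loss-of-signal were fitted against DMSO.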

[20] = ATG_ERE_CIS: Attagene CIS-FACTORIAL HepG2 Assay for Estrogen Response Element (ERE) (AID 2282940); conditions: HepG2 ERE cis-reporter, Attagene RNA transcript; actives raise or lower the signal
Summary of the method: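 Transient MRTU transfection of human HepG2; cis-element promoters; 24 h dosing; total RNA → RT (oligo dT) → PCR → 6-FAM primer extension → HpaI digest → CE fluorescence. Bidirectional fit, DMSO baseline.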

Measured: AC50

COc1ccc(N)c([N+](=O)[O-])c1
not listed: [18] | [19] | [20]
inactive: all other assays above

CCCC(O)C(O)CO (centres undefined)
not listed: [18] | [19] | [20]
inactive: all other assays above

OCCCCC(O)CO (centres undefined)
not listed: [18] | [19] | [20]
inactive: all other assays above

CCCCCCCCCCCCCCN(CCO)CCO
active: [3] 13.8 µM
not listed: [4] | [5] | [19] | [20]
inactive: all other assays above

COC(=O)Nc1ccc(Cl)c(Cl)c1
active: [2] 24 µM | [3] 26.2 µM
not listed: [4] | [14] | [16] | [18] | [19] | [20]
inactive: all other assays above

CC1=C(Br)C(=O)C(Br)=C/C1=C(/c1ccccc1S(=O)(=O)O)c1cc(Br)c(O)c(Br)c1C
not listed: [18] | [19] | [20]
inactive: all other assays above

CCCCC(CC)C(=O)OC(C)C (centres undefined)
not listed: [4] | [6] | [18] | [20]
inactive: all other assays above

CCC(C)S (centres undefined)
not listed: [4] | [6] | [7] | [19] | [20]
inactive: all other assays above

Nc1ccc2cc(S(=O)(=O)O)cc(O)c2c1N=Nc1ccccc1C(F)(F)F
active: [18] 12.6 µM
not listed: [6] | [19] | [20]
inactive: all other assays above

CC1C2CC(CC2C2CCCC(O)C2)C1(C)C (centres undefined)
not listed: [18] | [19] | [20]
inactive: all other assays above

Cc1ccc(S(=O)(=O)Oc2ccc(N=Nc3ccc(-c4ccc(N=Nc5c(O)ccc6cc(S(=O)(=O)O)cc(S(=O)(=O)O)c56)c(C)c4)cc3C)cc2)cc1
active: [6] 7.56 µM
not listed: [18] | [19] | [20]
inactive: all other assays above

CC1(C)O[C@@H]2[C@@H](CO[C@@]3(COS(N)(=O)=O)OC(C)(C)O[C@@H]23)O1
not listed: [1]
inactive: all other assays above

CCOc1ccc(N=Nc2ccc(C=Cc3ccc(N=Nc4ccc(OCC)cc4)cc3S(=O)(=O)O)c(S(=O)(=O)O)c2)cc1
active: [18] 12.2 µM | [6] 7.28 µM
not listed: [19] | [20]
inactive: all other assays above

C[C@H](CCC(=O)NCC(=O)O)[C@H]1CC[C@H]2[C@@H]3[C@H](O)C[C@@H]4C[C@H](O)CC[C@]4(C)[C@H]3C[C@H](O)[C@]12C
not listed: [4] | [6] | [14] | [19] | [20]
inactive: all other assays above

Oc1c(Cl)cc(Cl)c(Cl)c1Cc1c(O)c(Cl)cc(Cl)c1Cl
active: [2] 11.1 µM | [18] 5.86 µM | [5] 1.98 µM | [6] 5.37 µM | [7] 0.527 µM | [11] 11.1 µM | [13] 0.878 µM
not listed: [4] | [19] | [20]
inactive: all other assays above
